# Results filed as inconclusive are left out. A call without a number means that no potency is given here. Calls of active or inactive are those of the source. Calls follow the shape of the dose curve; as a rule, active = well fitted inhibition curve with a large enough effect; inconclusive = small, poorly fitted or top-dose-only effect; inactive = no such curve, though single readings can be large or run the other way.
# Test: Primary qHTS for inhibitors of nuclear receptor binding SET domain protein 2 (NSD2) in an RCH-ACV wild type WT cells (2C) (AID 1645877); also: nearly all actives have a fitted effect of over 70% in size
# Conditions: RCH-ACV (leukaemia line) NSD2 WT (2C) viability, CellTiter-Glo, 72 h; series mostly up to 44.9 µM
# Potency is read from the fitted curve at half-maximal effect.
SMILES,"activity change, negative = cell killing",Potency
CC1(C)CC[C@]2(CO[C@@H]3O[C@H](CO)[C@@H](O)[C@H](O)[C@H]3O)[C@@H](O)C[C@]3(C)C(=CCC4[C@@]5(C)CC[C@H](O[C@@H]6O[C@H](CO[C@@H]7O[C@H](CO[C@@H]8OC[C@@H](O)[C@H](O)[C@H]8O)[C@@H](O)[C@H](O)[C@H]7O)[C@@H](O)[C@H](O)[C@H]6O)C(C)(C)C5CC[C@]43C)[C@@H]2C1 (stereo not given in full),-16% [at 9.23 µM] (inactive),–
C=C(C(=O)OC)C1C(O)CC2(C)C(O)CCC(=O)C2C1O (stereo not given),–,inactive
COC(=O)C1=CO[C@@H](O[C@@H]2O[C@H](CO)[C@@H](O)[C@H](O)[C@H]2O)[C@H]2[C@@H]1C=C[C@@]21C=C([C@H](C)O)C(=O)O1,–,inactive
COc1cc(C2Oc3c(OC)cc(CCCO)cc3C2CO)ccc1O[C@H]1O[C@H](C)[C@@H](O)[C@H](O)[C@@H]1O (stereo not given in full),–,inactive
C=CC(C)(O)C(O)CC1C(C)(O)C(O)C(O)C2C(C)(C)CCCC21C (stereo not given),–,inactive
C=C1C(O)CC2C(C(=O)O)=COC(O[C@@H]3O[C@H](COC(=O)/C=C/c4ccc(O)cc4)[C@@H](O)[C@H](O)[C@H]3O)C12 (stereo not given in full),–,inactive
COc1cc(C2c3cc4c(c(O)c3CC(CO)C2C(=O)O)OCO4)cc(OC)c1O (stereo not given),–,2000 nM (active)
CCOc1ccc2nc(SCCN3CCOCC3)[nH]c2c1,–,inactive
Cc1cc(C)cc(C(=O)NOCCCCCC(=O)NO)c1,–,409 nM (active)
C[C@@H]1CC[C@]2(C(=O)O)CC[C@]3(C)C(=CCC4[C@@]5(C)C[C@@H](O)[C@H](O)[C@@](C)(CO)C5CC[C@]43C)C2[C@]1(C)O (stereo not given in full),–,inactive

# Source: PubChem BioAssay (NCATS)
